# Laboratory results taken from PubChem BioAssay (NCATS).
# Where “and” joins values, the source holds several entries; their conditions need not be identical. Equal entries are not always repeated. Records with an inconclusive call do not appear. Where a call stands in place of a potency, no number is given. Values without a mark were called inactive. Calls of active or inactive are those of the source. Unless noted, calls come from the whole dose curve; as a rule, active = well fitted curve in the direction sought with a large enough effect; inconclusive = small, poorly fitted or top-dose-only effect, or another doubt; inactive = no such curve, though single readings can be large; an effect the other way counts as inactive or inconclusive.
# Experiments:
# [1] = biological target: Calcium and integrin-binding protein 1 (Homo sapiens) (UniProt Q99828); assay: Primary qHTS for Identification of Calcium Integrin Binding Protein 1 (CIB1) Competitor (AID 1508620);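 note: GST tagged CIB1 binding a fluorescein labelled alphaIIb integrin peptide tracer; top concentration of the series differs between compounds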
# Chain of Calcium and integrin-binding protein 1 (Homo sapiens) (Q99828 whole entry, looked up): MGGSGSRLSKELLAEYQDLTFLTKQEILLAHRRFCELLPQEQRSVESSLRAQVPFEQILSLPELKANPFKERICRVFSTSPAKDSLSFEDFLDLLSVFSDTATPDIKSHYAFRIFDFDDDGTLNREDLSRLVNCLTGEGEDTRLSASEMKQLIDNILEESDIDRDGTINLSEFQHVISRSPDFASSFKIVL
# Procedure, shortened: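 CIB1-GST (1 uM final) and compound incubated 15 min at room temperature before adding FITC-alphaIIb peptide tracer (100 nM final). Competition for binding read by fluorescence polarization (ex 480, em 540) after another 15 min at room temperature.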
# [2] = Counterscreen qHTS for small molecule stabilizers of the endoplasmic reticulum resident proteome: GLuc-NoTag assay (AID 1508627); note: potency is the fitted concentration of half-maximal effect
# Procedure, shortened: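 Luminescence of Gaussia luciferase secreted into the medium (coelenterazine, 0.07x final, unlysed cells) was the read-out. Human SH-SY5Y neuroblastoma cells constitutively secreting untagged GLuc received compound for 19 h, then 100 nM thapsigargin for 4 h.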
# [3] = Confirmatory qHTS for small molecule stabilizers of the endoplasmic reticulum resident proteome: Secreted ER Calcium Modulated Protein (SERCaMP) assay (AID 1508628); note: nearly all actives have a fitted effect of over 40% in size; note: potency is the fitted concentration of half-maximal effect
# Procedure, shortened: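 We seeded SH-SY5Y-GLuc-SERCaMP cells, added compounds (three concentrations in the primary run, eleven up to 76.6 uM in confirmation), incubated 16 h, depleted ER calcium with thapsigargin, and read luciferase 4 h later.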
# [4] = Cell Viability qHTS for small molecule stabilizers of the endoplasmic reticulum resident proteome (AID 1508629); conditions: cell viability counter-screen, 100 nM thapsigargin for final 4 h;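 note: human SH-SY5Y neuroblastoma cells carrying the GLuc-SERCaMP reporter; compound exposure about 46 h in total before the viability read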
# [5] = Primary qHTS for small molecule stabilizers of the endoplasmic reticulum resident proteome: Secreted ER Calcium Modulated Protein (SERCaMP) assay (AID 1508630); note: potency is the fitted concentration of half-maximal effect
# Procedure, shortened: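 GLuc-SERCaMP-expressing SH-SY5Y cells, pretreated 16 h with compound, are challenged with thapsigargin to empty ER calcium stores; after 4 h, coelenterazine is added directly to the medium and luminescence is imaged.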
# [6] = A High-Content qHTS Against Drug Library for the Identification of Small Molecules that Inhibit DYT1 Early Onset Primary Dystonia-Associated Cell Pathology (AID 1645839; calls by dose curve; note: series mostly up to about 46 µM)
# Procedure, shortened: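 In this high-content image screen, delE TorsinA mislocalization in inducible Flp-In 293 cells is scored as %pathology, with cell count serving as the counterscreen. Compound exposure lasts 48 h under tetracycline induction in reduced-serum medium.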
# [7] = biological target: Cytochrome P450 2D6 (Homo sapiens) (UniProt P10635); assay: Cytochrome P450 family 2 subfamily D member 6 (CYP2D6) small molecule antagonists: luciferase biochemical (cell-free) qHTS assay (AID 1645840; active = well fitted curve in the direction sought with a large enough effect in the repeat runs; an effect the other way counts as inactive or inconclusive; note: nearly all actives have a fitted effect of over 55% in size; note: potency is the fitted concentration of half-maximal effect)
# Chain of Cytochrome P450 2D6 (Homo sapiens) (P10635 whole entry, looked up): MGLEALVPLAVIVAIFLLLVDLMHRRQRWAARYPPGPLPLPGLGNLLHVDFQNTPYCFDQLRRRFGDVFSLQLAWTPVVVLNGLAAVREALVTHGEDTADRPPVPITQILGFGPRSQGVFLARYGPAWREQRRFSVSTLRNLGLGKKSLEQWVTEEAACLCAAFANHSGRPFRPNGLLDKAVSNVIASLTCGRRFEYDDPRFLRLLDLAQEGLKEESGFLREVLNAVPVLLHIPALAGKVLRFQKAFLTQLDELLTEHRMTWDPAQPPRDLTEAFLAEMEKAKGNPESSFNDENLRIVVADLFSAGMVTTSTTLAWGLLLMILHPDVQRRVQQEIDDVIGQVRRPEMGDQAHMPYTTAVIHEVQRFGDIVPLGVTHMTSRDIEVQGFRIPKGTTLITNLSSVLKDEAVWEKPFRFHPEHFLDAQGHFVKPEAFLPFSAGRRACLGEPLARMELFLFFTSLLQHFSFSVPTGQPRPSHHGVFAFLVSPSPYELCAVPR
# Procedure, shortened: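 P450-Glo luminescent screen: recombinant CYP2D6 enzyme–proluciferin substrate mix preincubated with compound 10 min at room temperature, then NADPH regeneration added for 1 h at room temperature. Detection reagent added for 20 min; luciferin light read as relative luminescence units.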
# [8] = biological target: Cytochrome P450 2C9 (Homo sapiens) (UniProt P11712); assay: Cytochrome P450 family 2 subfamily C member 9 (CYP2C9) small molecule antagonists: luciferase biochemical (cell-free) qHTS assay (AID 1645842; active = well fitted curve in the direction sought with a large enough effect in the repeat runs; an effect the other way counts as inactive or inconclusive; note: series mostly up to about 57 µM; nearly all actives have a fitted effect of over 55% in size)
# Chain of Cytochrome P450 2C9 (Homo sapiens) (P11712 whole entry, looked up): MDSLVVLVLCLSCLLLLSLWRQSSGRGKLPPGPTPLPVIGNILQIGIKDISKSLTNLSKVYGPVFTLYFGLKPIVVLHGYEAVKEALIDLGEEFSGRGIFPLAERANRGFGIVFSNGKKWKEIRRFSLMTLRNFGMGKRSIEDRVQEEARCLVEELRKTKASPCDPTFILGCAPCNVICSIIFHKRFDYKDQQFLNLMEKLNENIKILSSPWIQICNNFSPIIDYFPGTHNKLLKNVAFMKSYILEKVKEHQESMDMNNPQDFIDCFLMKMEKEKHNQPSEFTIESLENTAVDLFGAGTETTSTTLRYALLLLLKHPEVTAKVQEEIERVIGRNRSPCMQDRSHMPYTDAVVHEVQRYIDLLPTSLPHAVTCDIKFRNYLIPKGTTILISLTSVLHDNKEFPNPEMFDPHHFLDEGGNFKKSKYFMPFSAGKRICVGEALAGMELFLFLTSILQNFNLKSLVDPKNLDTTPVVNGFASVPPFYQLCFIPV
# Procedure, shortened: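 Luminescence, after 20 min with luciferin detection reagent, reflected CYP2C9 turnover during a 1 h NADPH-driven reaction at 37C. Enzyme-substrate mix contained 0.4% bovine serum albumin and was preincubated with compound 10 min at room temperature.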
# [9] = biological target: Papain (Carica papaya) (UniProt P00784); assay: Primary qHTS assay for inhibitors of the protease papain (AID 1645873);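 note: papain turnover of Z-FR-AMC read as the AMC fluorescence gain over 10 min; series mostly up to about 50 µM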
# Chain of Papain (Carica papaya) (P00784 whole entry, looked up): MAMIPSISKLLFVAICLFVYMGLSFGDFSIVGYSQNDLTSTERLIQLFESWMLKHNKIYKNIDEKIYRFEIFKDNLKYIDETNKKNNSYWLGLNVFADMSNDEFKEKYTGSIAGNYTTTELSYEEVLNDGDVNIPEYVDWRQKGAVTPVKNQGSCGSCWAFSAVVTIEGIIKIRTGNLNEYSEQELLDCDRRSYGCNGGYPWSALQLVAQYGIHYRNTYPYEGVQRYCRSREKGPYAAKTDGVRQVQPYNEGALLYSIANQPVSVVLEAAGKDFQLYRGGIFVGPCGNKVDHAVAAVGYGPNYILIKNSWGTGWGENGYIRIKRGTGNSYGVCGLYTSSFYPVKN
smiles,measurement,setting,value
Nc1nc2c(ncn2COCCO)c(=O)[nH]1,outcome,[1],inactive
same,Potency,[2],inactive
same,Potency,[3],inactive
same,max response,[4],1.71%
same,Potency,[5],inactive
same,Potency,[6],inactive
same,Potency,[7],inactive
same,Potency,[8],inactive
same,Potency,[9],inactive
Cc1c(CN2CCN(C(=O)C(C)C)CC2)sc2c(N3CCOCC3)nc(-c3cnc(N)nc3)nc12,outcome,[1],inactive
same,Potency,[5],inactive
c1ccc(-c2nn3c(c2-c2ccnc4cc(OCCN5CCOCC5)ccc24)CCC3)nc1,outcome,[1],inactive
same,Potency,[5],inactive
OC(CN1CCC(Cc2ccc(F)cc2)CC1)c1ccc(Cl)cc1 (configuration not stated),outcome,[1],inactive
same,Potency,[2],17.8 µM (active)
same,max response,[4],-25.9%
same,Potency,[5],inactive
same,Potency,[6],inactive
same,Potency,[7],15.5 nM (active) and 53.5 nM (active)
same,Potency,[8],inactive
same,Potency,[9],inactive
Oc1ccc(C2CNCCc3c2cc(O)c(O)c3Cl)cc1 (configuration not stated),outcome,[1],inactive
same,Potency,[2],inactive
same,max response,[4],-10.9%
same,Potency,[5],inactive
same,Potency,[6],inactive
same,Potency,[8],inactive
same,Potency,[9],inactive
COc1c(Cl)cc2c([nH]c3cnccc32)c1NC(=O)c1cccnc1C,outcome,[1],inactive
same,Potency,[5],inactive
CCOC(=O)N1CCC(=C2c3ccc(Cl)cc3CCc3cccnc32)CC1,outcome,[1],inactive
same,Potency,[2],35.5 µM (active)
same,Potency,[5],inactive
same,Potency,[9],inactive
CC(C)(Sc1ccc(CCN(CCCCC2CCCCC2)C(=O)NC2CCCCC2)cc1)C(=O)O,outcome,[1],inactive
same,Potency,[2],inactive
same,Potency,[5],inactive
O=c1ncn2nc(Sc3ccc(F)cc3F)ccc2c1-c1c(Cl)cccc1Cl,outcome,[1],inactive
O=C(O)[C@@H](c1ccc(OCc2ccc3ccccc3n2)cc1)C1CCCC1,outcome,[1],inactive
same,Potency,[5],inactive
C[C@H](NC(=O)Cc1cc(F)cc(F)c1)C(=O)N[C@@H]1C(=O)N(C)c2ccccc2-c2ccccc21,outcome,[1],inactive
CN(C)c1ccc(Nc2nc(N)n(C(=O)c3c(F)cccc3F)n2)cc1,outcome,[1],inactive
COc1ccc2nc(S(=O)Cc3ncc(C)c(OC)c3C)[nH]c2c1 (configuration not stated),outcome,[1],inactive
same,Potency,[2],inactive
same,max response,[4],-2.62%
same,Potency,[5],inactive
same,Potency,[6],inactive
same,Potency,[7],inactive
COc1ccccc1[C@H](c1cccc2ccccc12)[C@@](C)(C#N)C(=O)N1CCC(c2cccc(C(F)(F)F)c2)CC1,outcome,[1],inactive
Cc1ccccc1C(C(=O)NC1CCCC1)N(C(=O)Cn1cnc2ccccc21)c1cccc(F)c1 (configuration not stated),outcome,[1],inactive
same,Potency,[5],inactive
OC(CCN1CCCCC1)(c1ccccc1)C1CC2C=CC1C2 (configuration not stated),outcome,[1],inactive
same,Potency,[2],inactive
same,Potency,[3],15.8 µM (active) and 22.4 µM (active)
same,max response,[4],24.4%
same,Potency,[5],10 µM (active)
same,Potency,[6],inactive
same,Potency,[7],1.23 µM (active)
same,Potency,[8],inactive
same,Potency,[9],inactive
Cc1cc([C@@H](C)Nc2ccccc2C(=O)O)c2nc(N3CCOCC3)cc(=O)n2c1,outcome,[1],inactive
same,Potency,[5],inactive
OCCC#Cc1nc(-c2ccc(F)cc2)c(-c2ccncc2)n1CCCc1ccccc1,outcome,[1],inactive
same,Potency,[5],inactive
O=C(Nc1ccc(F)c(C(F)(F)F)c1)Nc1nnc(-c2ccncc2)s1,outcome,[1],inactive
same,Potency,[5],inactive
COc1ccc(-c2ccc3c(N4CCOCC4)nc(N4C[C@@H](C)O[C@@H](C)C4)nc3n2)cc1CO,outcome,[1],inactive
same,max response,[4],-27.3%
same,Potency,[5],14.9 µM (active)
Fc1ccc(Cl)cc1-c1nc(Nc2ccncc2)c2nccnc2n1,outcome,[1],inactive
CC1(C)SCCN(S(=O)(=O)c2ccc(OCC#CCO)cc2)[C@@H]1C(=O)NO,outcome,[1],inactive
same,Potency,[5],inactive
Cc1cnc(Nc2ccc(OCCN3CCCC3)cc2)nc1Nc1cccc(S(=O)(=O)NC(C)(C)C)c1,outcome,[1],inactive
same,Potency,[5],inactive
Nc1ncnc2nc(-c3ccc(N4CCOCC4)nc3)cc(-c3cccc(Br)c3)c12,outcome,[1],inactive
Cc1ccccc1C(OCCN(C)C)c1ccccc1 (configuration not stated),outcome,[1],inactive
same,Potency,[2],inactive
same,Potency,[5],inactive
same,Potency,[6],inactive
same,Potency,[8],inactive
same,Potency,[9],inactive
CO[C@@H]1[C@H](N(C)C(=O)c2ccccc2)C[C@H]2O[C@]1(C)n1c3ccccc3c3c4c(c5c6ccccc6n2c5c31)C(=O)NC4,outcome,[1],inactive
same,Potency,[5],inactive
CC(C)(C)OC(=O)CN(Cc1ccc(Cl)cc1)Cc1ccc([N+](=O)[O-])s1,outcome,[1],inactive
same,Potency,[5],inactive
Cc1cc(Nc2nc(N[C@@H](C)c3ncc(F)cn3)ncc2Cl)n[nH]1,outcome,[1],inactive
CNC(=O)c1ccc(C)c(-n2c(C)cc(OCc3ccc(F)cc3F)c(Br)c2=O)c1,outcome,[1],inactive
Cc1[nH]c(=O)c(C#N)cc1-c1ccc2nccn2c1,outcome,[1],inactive
same,Potency,[2],inactive
same,max response,[4],9.8%
same,Potency,[5],inactive
same,Potency,[6],inactive
same,Potency,[7],inactive
same,Potency,[8],inactive
Cc1n[nH]c(C)c1Cc1sc2c(c1C(=O)N1C[C@H](O)CO1)c(=O)n(C)c(=O)n2CC(C)C,outcome,[1],inactive
CCn1c(-c2nonc2N)nc2cnc(Oc3cccc(NC(=O)c4ccc(OCCN5CCOCC5)cc4)c3)cc21,outcome,[1],inactive
same,Potency,[5],inactive
